# Activity calls are given as the source filed them.
# Experiments:
# [1] = E. coli DRC41 culture turbidity changes, primary screen, E. coli filamentation inducer project, strain DRC41, OD650, 48 h (AID 1152);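 further: E. coli MC1000 strain DRC41 lacking acrAB efflux pump and sulA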; settings: E. coli DRC41 (acrAB sulA), higher = more signal, called active from +8 up or from −8 down
# [2] = small-molecule binders of probe aLefty1, primary screen, biochemical, small-molecule microarray, 635/667 nm fluorescence (AID 1153); settings: higher = more signal;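 further: score merges spot fluorescence with signal-to-noise ratio from the scanned slide images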
# [3] = PSAC antagonists in infected red cells, primary screen, cell-based, P. falciparum Indochina, OD700, 1 h (AID 1154); settings: P. falciparum Indochina infected RBC osmotic lysis, higher = more signal, called active from +8 up or from −8 down
# [4] = PSAC antagonists in infected red cells, primary screen, cell-based, P. falciparum Indochina, OD700, 2 h (AID 1155);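 further: lysis reports solute entry through the parasite surface anion channel PSAC; channel blockers reduce lysis of infected cells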; settings: P. falciparum Indochina infected erythrocytes, osmotic lysis OD700; higher = more signal, called active from +8 up or from −8 down
# [5] = osmotic lysis modulators in infected erythrocytes, primary screen, PSAC antagonist project, cell-based, P. falciparum Indochina, OD700, 3 h (AID 1156); settings: higher = more signal, called active from +8 up or from −8 down
# [6] = PSAC antagonists in infected red cells, primary screen, cell-based, P. falciparum Indochina, OD700, 18 h (AID 1157); settings: P. falciparum Indochina infected erythrocytes, osmotic lysis OD700, 18 h; higher = more signal, called active from +8 up or from −8 down
# [7] = modulators of S6 phosphorylation in cells, primary screen, cell-based, A549, cytoblot, luminescence, serum-stimulated (AID 1158); settings: A549 phospho-S6 cytoblot, 5 h, higher = more signal;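 further: serum-stimulated A549 lung adenocarcinoma cells; signal is phosphorylated S6 detected by cytoblot immunostaining with HRP secondary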
# [8] = target: NADPH oxidase 2 (Homo sapiens) (UniProt P04839); experiment: NOX2-dependent H2O2 signal modulators, primary screen, NOX inhibitor project, cell-based, HEK293-NOX2, PMA-stimulated, Amplex Red fluorescence (AID 1159); settings: 45 min, higher = more signal, called active from +8 up or from −8 down; further: test concentration not given here
# [9] = target: NADPH oxidase 4 (Homo sapiens) (UniProt Q9NPH5); experiment: NOX4-dependent H2O2 signal modulators, primary screen, NOX inhibitor project, cell-based, HEK293-NOX4, tetracycline-induced, Amplex Red fluorescence (AID 1160); settings: 45 min, higher = more signal, called active from +8 up or from −8 down
# [10] = target: NADPH oxidase 5 (Homo sapiens) (UniProt Q96PH1); experiment: NOX5-dependent H2O2 signal modulators, primary screen, NOX inhibitor project, cell-based, HEK293-NOX5, Amplex Red fluorescence (AID 1161); settings: HEK293-NOX5, ionomycin, 45 min, higher = more signal
# Chain of NADPH oxidase 5 (Homo sapiens) (Q96PH1 whole entry, looked up): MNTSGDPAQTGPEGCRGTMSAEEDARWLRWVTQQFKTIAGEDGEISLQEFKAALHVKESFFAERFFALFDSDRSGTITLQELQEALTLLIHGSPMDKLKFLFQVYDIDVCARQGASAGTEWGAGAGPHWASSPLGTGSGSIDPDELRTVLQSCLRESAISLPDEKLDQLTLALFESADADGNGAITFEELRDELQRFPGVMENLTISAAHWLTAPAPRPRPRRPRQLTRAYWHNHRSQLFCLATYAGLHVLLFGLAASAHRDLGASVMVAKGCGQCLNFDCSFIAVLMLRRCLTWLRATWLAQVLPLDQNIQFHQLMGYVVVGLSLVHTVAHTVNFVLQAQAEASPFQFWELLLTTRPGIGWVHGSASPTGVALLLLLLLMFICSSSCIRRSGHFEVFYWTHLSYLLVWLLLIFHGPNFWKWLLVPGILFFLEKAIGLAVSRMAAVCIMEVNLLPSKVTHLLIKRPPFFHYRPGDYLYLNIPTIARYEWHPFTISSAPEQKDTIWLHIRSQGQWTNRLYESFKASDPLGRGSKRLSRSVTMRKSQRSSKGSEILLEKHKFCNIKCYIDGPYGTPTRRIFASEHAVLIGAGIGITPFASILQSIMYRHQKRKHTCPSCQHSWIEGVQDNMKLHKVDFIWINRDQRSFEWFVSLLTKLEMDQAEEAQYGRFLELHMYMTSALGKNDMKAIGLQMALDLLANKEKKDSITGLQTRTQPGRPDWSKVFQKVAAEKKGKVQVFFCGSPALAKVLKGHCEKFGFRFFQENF
# Chain of NADPH oxidase 4 (Homo sapiens) (Q9NPH5 whole entry, looked up): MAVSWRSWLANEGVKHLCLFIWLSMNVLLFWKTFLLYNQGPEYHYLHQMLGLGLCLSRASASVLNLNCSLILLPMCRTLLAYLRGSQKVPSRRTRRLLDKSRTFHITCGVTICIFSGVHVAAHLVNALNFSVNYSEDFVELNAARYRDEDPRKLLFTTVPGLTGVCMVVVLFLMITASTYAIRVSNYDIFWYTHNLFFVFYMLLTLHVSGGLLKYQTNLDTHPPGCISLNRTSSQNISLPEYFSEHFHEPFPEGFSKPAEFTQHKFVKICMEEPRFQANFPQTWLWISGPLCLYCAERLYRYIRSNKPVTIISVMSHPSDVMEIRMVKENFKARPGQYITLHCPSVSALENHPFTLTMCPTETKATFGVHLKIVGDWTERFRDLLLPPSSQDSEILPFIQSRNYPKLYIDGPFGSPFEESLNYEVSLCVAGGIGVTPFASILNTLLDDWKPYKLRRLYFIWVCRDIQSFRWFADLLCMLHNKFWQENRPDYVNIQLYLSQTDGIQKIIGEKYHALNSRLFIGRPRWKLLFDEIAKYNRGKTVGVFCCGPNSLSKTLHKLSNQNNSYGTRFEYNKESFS
# Chain of NADPH oxidase 2 (Homo sapiens) (P04839 whole entry, looked up): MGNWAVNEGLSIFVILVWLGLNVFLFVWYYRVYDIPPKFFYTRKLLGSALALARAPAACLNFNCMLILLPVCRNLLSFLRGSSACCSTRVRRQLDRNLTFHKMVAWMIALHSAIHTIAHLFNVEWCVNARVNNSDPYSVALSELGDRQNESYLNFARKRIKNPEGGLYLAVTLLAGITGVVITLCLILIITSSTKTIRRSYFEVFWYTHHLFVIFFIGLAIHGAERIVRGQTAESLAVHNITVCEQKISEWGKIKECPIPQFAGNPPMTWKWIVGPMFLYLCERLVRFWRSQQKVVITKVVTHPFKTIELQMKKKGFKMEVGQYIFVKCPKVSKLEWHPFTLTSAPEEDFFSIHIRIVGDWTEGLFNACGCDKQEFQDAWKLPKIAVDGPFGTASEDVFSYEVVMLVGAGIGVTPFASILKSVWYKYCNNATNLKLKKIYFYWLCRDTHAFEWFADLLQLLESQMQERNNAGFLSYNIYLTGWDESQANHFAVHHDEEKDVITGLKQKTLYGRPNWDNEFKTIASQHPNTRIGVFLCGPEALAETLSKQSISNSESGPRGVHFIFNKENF
Structure (SMILES),z-score [1],composite z-score [2],z-score [3],z-score [4],z-score [5],z-score [6],z-score [7],z-score [8],z-score [9],z-score [10]
O=C1C2C=CC(C(O)c3cccc(O)c3)N(Nc3ccccc3)C2C(=O)N1c1ccccc1 (stereo not given),-1.09 (inactive),0.315,6.48 (inactive),0.214 (inactive),0.185 (inactive),0.115 (inactive),0.109,-3.44 (inactive),-6.62 (inactive),-6.85
C[C@]1(C(=O)O)c2ccccc2C(=O)N(Cc2ccc(OC(F)(F)F)cc2)[C@H]1c1ccc(CO)cc1,0.026 (inactive),0.227,3.93 (inactive),0.789 (inactive),0.503 (inactive),0.18 (inactive),-0.115,0.948 (inactive),0.41 (inactive),-0.52
CCc1cccc(NC(=O)O[C@H]2[C@H](OC(=O)Nc3ccccc3)[C@H](OC(=O)Nc3ccccc3)[C@@H](OC)O[C@@H]2CO)c1,-1.42 (inactive),0.253,10.1 (active),3.34 (inactive),-1.53 (inactive),1.92 (inactive),0.213,-1.12 (inactive),-0.593 (inactive),-1.3
C=C/C=C/[C@@H]1C(=C)CN([C@@H](Cc2ccccc2)C(=O)OC)[C@H]1[C@@H](O)Cc1ccccc1,0.834 (inactive),-0.0601,0.743 (inactive),0.362 (inactive),-0.41 (inactive),0.109 (inactive),0.294,0.0619 (inactive),-0.199 (inactive),0.568
COC(=O)C1=CC(CCCO)=CC(C)N(Cc2cccc(OC(F)(F)F)c2)C=C1C(=O)OC (stereo not given),-0.0692 (inactive),0.248,2.3 (inactive),0.192 (inactive),0.983 (inactive),0.5 (inactive),-0.334,0.159 (inactive),-0.317 (inactive),0.859
CN1C=C(C(=O)OCCS(C)(=O)=O)C(C(=O)OCCS(C)(=O)=O)=CC(c2ccc(CO)cc2)=CC1c1cccs1 (stereo not given),0.248 (inactive),0.391,9.6 (active),1.64 (inactive),0.298 (inactive),0.969 (inactive),0.0225,-0.937 (inactive),-0.558 (inactive),-1.98
CC1CC/C=C\[C@H]2OC34C=CCN(CCN5CCOCC5)C(=O)[C@H]3N(C(C)CO)C(=O)[C@@H]4C2C(=O)O1 (stereo not given in full),-0.197 (inactive),-0.147,0.77 (inactive),-0.306 (inactive),0.753 (inactive),0.233 (inactive),0.0656,0.801 (inactive),-0.323 (inactive),1.58
CN(C)CCCCCCNC(=O)[C@@H]1C[C@@H]2C(=O)N[C@@H](CCCCN)C(=O)N2[C@@H]1c1ccc(O)cc1,0.724 (inactive),3.1,0.983 (inactive),-0.111 (inactive),2.87 (inactive),-1.88 (inactive),1.32,-0.0284 (inactive),0.901 (inactive),1.13
COC(=O)[C@@]1(Cc2ccc(F)cc2)[C@H]2c3cc(C(=O)N4CCCC4)n(C)c3C[C@H]2CN1C(=O)c1ccccc1,-0.327 (inactive),0.603,2.59 (inactive),0.107 (inactive),-0.105 (inactive),0.47 (inactive),0.305,0.282 (inactive),-0.466 (inactive),-0.565
COC(=O)[C@@]1(Cc2ccccc2CN=[N+]=[N-])N=C(c2ccc(OCCCO)cc2)O[C@H]1c1ccccc1,-0.571 (inactive),0.105,23.6 (active),19.8 (active),0.882 (inactive),3.64 (inactive),0.216,-2.19 (inactive),-0.348 (inactive),-2.48
O=c1cccc(-c2ccc(F)cc2)o1,-0.527 (inactive),0.0367,1.74 (inactive),0.624 (inactive),-0.099 (inactive),0.832 (inactive),-0.387,0.227 (inactive),-1.19 (inactive),-0.184
C=CCNC(=O)[C@@H]1[C@H]2C(=O)O[C@H](c3ccccc3)[C@H](c3ccccc3)N2[C@H](c2ccc(OCCO)cc2)[C@@]12C(=O)N(C(=O)OCCOC)c1ccc(C#CCCO)cc12,3.11 (inactive),0.503,4.81 (inactive),0.343 (inactive),-0.38 (inactive),-1.47 (inactive),2.25,1.3 (inactive),0.821 (inactive),-0.573

# Reference: PubChem BioAssay
